An excerpt weighted towards active compounds, which were near 14% of everything screened.
Shiga toxin inh = inhibitors of Shiga toxin in Vero cells | Vero cells, Shiga toxin protein synthesis inhibition reporter | inhibition, % at 38.7 µM | 290,000 tested, 9.2% active | AID 2315; in the data active = inhibition mostly above about 28%, no sharp cut-off; inactive = mostly below about 43%
NS1 inh = inhibitors of influenza NS1 protein function | Potency, µM (titrated, usually from 46.1 µM) | 270,000 tested, 0.4% active | AID 2326; calls by dose curve; note: actives are rising curves; nearly all actives have a fitted effect of over 50% in size
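S. cerevisiae expressing influenza A NS1, grown in glucose, washed, then diluted 1:100 into pH 6.0 -URA galactose medium with 23 nl compound. Growth recovery read as OD600; NS1-free strain serves as control.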
LmPK inhibitor = blocks Leishmania mexicana pyruvate kinase activity; purified LmPK, Kinase-Glo ATP luminescence, 1 h; Potency, µM (highest dose often 57.5 µM), most hits filed as inhibitors; 290,000 tested, 0.37% active; AID 1721
Target sequence (Q27686 whole entry, looked up): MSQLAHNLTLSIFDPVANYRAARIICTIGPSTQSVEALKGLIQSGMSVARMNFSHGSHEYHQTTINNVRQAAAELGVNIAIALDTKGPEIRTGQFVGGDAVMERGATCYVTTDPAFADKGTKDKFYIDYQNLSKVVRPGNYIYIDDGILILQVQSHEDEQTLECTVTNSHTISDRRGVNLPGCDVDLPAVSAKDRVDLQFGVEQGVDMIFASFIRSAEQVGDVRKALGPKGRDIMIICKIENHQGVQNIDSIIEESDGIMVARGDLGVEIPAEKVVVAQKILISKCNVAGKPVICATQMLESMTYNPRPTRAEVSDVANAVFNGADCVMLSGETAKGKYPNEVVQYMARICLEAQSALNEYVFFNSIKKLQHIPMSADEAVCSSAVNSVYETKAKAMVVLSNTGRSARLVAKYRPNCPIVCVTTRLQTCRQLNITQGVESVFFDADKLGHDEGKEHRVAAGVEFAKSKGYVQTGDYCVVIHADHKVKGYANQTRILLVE
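Purified LmPK (0.1 nM) converted ADP (0.1 mM) to ATP with PEP (0.5 mM) in imidazole buffer pH 7.2 with KCl and MgCl2, 1 h at room temperature. ATP was read by Kinase-Glo luminescence; data normalized to uninhibited and no-enzyme controls.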
FBPA Giardia inh = inhibitors of Giardia lamblia fructose-1,6-bisphosphate aldolase | A8B2U2 | purified Giardia FBPA | Potency, µM (titrated, usually from 59.6 µM), actives largely listed as inhibitors | 290,000 tested, 0.71% active; note: nearly all actives have a fitted effect of over 55% in size
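Giardia FBPA (40 nM reagent) was preincubated 10 min at RT with compound (up to 57.5 uM final), then substrate plus GAPDH/TPI/NAD/arsenate coupling system with diaphorase/resazurin was added; resorufin fluorescence (525/598 nm) was read after 20 min.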
Cycloheximide cs = counter-screen for Shiga toxin inhibitors: cycloheximide protein synthesis inhibition; cell reporter, cycloheximide protein synthesis inhibition counterscreen; max response, %; 300,000 tested, 12% active; AID 2314; in the data active = max response mostly above about 13%, no sharp cut-off; inactive = mostly below about 14%; note: read at 38.3 µM for the half of the compounds with a filed dose
Large screens that a line does not name were inactive; ! = not confirmed by another sample. Unless noted, calls come from the whole dose curve; as a rule, active = well fitted curve in the direction sought with a large enough effect; inconclusive = small, poorly fitted or top-dose-only effect, or another doubt; inactive = no such curve, though single readings can be large; an effect the other way counts as inactive or inconclusive.

Nc1nn(-c2cccc(F)n2)cc1-c1ccc(Cl)cc1	Shiga toxin inh 77, Cycloheximide cs 23
O=[N+]([O-])c1ccc(CSc2nc3ccccc3o2)cc1	Shiga toxin inh 121, Cycloheximide cs 36
CC(C)(C)c1ccc(C(=O)NC(=S)NCc2cccnc2)cc1	Shiga toxin inh active, Cycloheximide cs 45
Nc1ccc2nn(-c3ccccc3)nc2c1	Shiga toxin inh 97.5, Cycloheximide cs 53.5
Cc1c(OCC(F)(F)F)ccnc1CS(=O)c1nc2ccccc2[nH]1 (stereo unspecified)	Shiga toxin inh 116!, Cycloheximide cs 27
COC(=O)c1ccc(C23CC2(C(NP(=O)(c2ccccc2)c2ccccc2)c2ccccc2)C3)cc1 (stereo unspecified)	none (no result: Shiga toxin inh, NS1 inh, LmPK inhibitor, Cycloheximide cs)
O=C(c1cc(-c2cccs2)on1)N1CCOCC1	Shiga toxin inh 104, Cycloheximide cs 37
Cc1cccc(NC(=S)NNC(=O)c2ccc(O)cc2O)c1C	Shiga toxin inh 35.3, Cycloheximide cs 20.3
C/C=C/c1ccc(OCCOc2cc(C=O)ccc2OC)c(OC)c1	Shiga toxin inh 62.3, Cycloheximide cs 52.1
COc1ccc(/C=C/c2nnc(NC(=O)COc3ccc(C)cc3)s2)cc1	Cycloheximide cs 14
Cc1c(C(=O)Nc2nc3ccccc3[nH]2)oc2c(Cl)cccc12	Shiga toxin inh 76, Cycloheximide cs 32
COC(=O)c1c(C)nn(-c2ccc(F)c(Cl)c2)c1-c1cc(C)on1	none
CCN(CC)C(=O)CSc1nc2cc(S(=O)(=O)N3CCOCC3)ccc2n1CC	none (no result: FBPA Giardia inh)
CCCCCOc1ccc(CSCCNC(=S)Nc2ccccc2)cc1	Cycloheximide cs 24
O=C(Cc1cccs1)NCc1cccc(CNC(=O)Cc2cccs2)c1	none (no result: NS1 inh)
C/C(=N/Nc1nc(-c2ccccc2)cc(-c2ccc(F)cc2)n1)c1cccc(N)c1	NS1 inh inconclusive
COc1ccccc1C(C(=O)NCc1ccccc1)N(C(=O)c1csnn1)C1CC1 (stereo unspecified)	none
CCC(C)(C)NC(=O)CN(C(=O)CNS(=O)(=O)c1ccccc1)c1ccc2c(c1)OCCO2	none
O=C(Nc1ccc(F)cc1)c1cc(Cl)sc1Cl	Shiga toxin inh 77, Cycloheximide cs 29 (no result: NS1 inh)
O=C(Nc1ccc(Cl)c(Cl)c1)Nc1ccccc1C(=O)O	Cycloheximide cs 29.8
Cc1ccc(Nc2nc(=O)c3cccnc3s2)c(Br)c1	Cycloheximide cs 18.6
CC1C/C(=C\c2cccnc2)C(=O)/C(=C/c2cccnc2)C1 (stereo unspecified)	none
Cc1cc(C(=O)N/N=C2\CC(=O)c3ccccc32)c(C)n1-c1ccc(F)cc1	Shiga toxin inh 41, Cycloheximide cs 23
COc1ccccc1/C=C1\SC(=S)N(CCC(=O)NCCCn2ccnc2)C1=O	none (no result: FBPA Giardia inh)
COc1ccc(-c2cc3ccc(O)cc3oc2=O)cc1	Shiga toxin inh 74, Cycloheximide cs 37
COc1ccc(-c2nnc(SCC(=O)Nc3ccccc3OC)o2)cc1	Shiga toxin inh 57.6, Cycloheximide cs 24.8
Cc1ccc(N(CC(=O)Nc2ccc(-c3nc4ccc(C)cc4s3)cc2)S(C)(=O)=O)cc1	Shiga toxin inh 116.6, Cycloheximide cs 57.8
CC(=O)Nc1cccc(C(=O)N/N=C/c2ccccc2F)c1	Shiga toxin inh 28, Cycloheximide cs 46
Cc1ccc(O)c(NC(=O)c2cc(-c3ccc(F)cc3)on2)c1	Cycloheximide cs 41 (no result: NS1 inh)
Cn1/c(=N/NC(=O)c2ccccc2Br)sc2ccccc21	Shiga toxin inh 87, Cycloheximide cs 36 (no result: NS1 inh)
COc1ccc(OC)c(C2=NOC(C(=O)Nc3cc(C)on3)C2)c1 (stereo unspecified)	none
Cc1cccc2sc(NC(=O)CSc3nc4ccccc4o3)nc12	none
O=C(CCc1nnc(C2CCCCC2)o1)N1CCC(Oc2cccnc2)CC1	none
CC(C)N1CCN(Cc2ccoc2)CC1CCO (stereo unspecified)	none
CC(C)Cn1c2c(c(O)c(C(=O)Nc3ccc(F)cc3)c1=O)CCCC2	none
CCc1nnc(NC(=O)CCC(=O)NC2CC2)s1	none (no result: FBPA Giardia inh)
COCCNC(=O)C(=O)N/N=C(\C)CC(=O)Nc1cccnc1	Cycloheximide cs 13
CCCCOc1ccc(OCCNS(=O)(=O)N(C)C)cc1	Cycloheximide cs 20
Cc1ccccc1/C=N/N1C(=O)CSC1=S	none
O=C1NC2(CCCCCC2)C(=O)N1Cc1ccccc1F	none
CC(C)(C)c1ccc(C(=O)NCc2cccnc2)cc1	none
COC(=O)c1ccc(NC(=O)Nc2ccc(F)cc2)cc1	Shiga toxin inh 107, Cycloheximide cs 26
Cc1ccc(SCC(=O)N2CCOCC2)cc1	Shiga toxin inh 35, Cycloheximide cs 23
COc1cccc(NC(=O)N2CCCC2C(=O)NCc2ccco2)c1 (stereo unspecified)	none (no result: FBPA Giardia inh)
COc1cccc(-c2n[nH]c3c2CCC3)c1	Cycloheximide cs 22 (no result: NS1 inh)
CCc1ccc(NCc2nc3ccccc3c(=O)[nH]2)cc1	Shiga toxin inh 88, Cycloheximide cs 25
O=C(O)C1CSC(c2coc3ccccc3c2=O)N1 (stereo unspecified)	Cycloheximide cs 14
Cc1nc(SCC(=O)Nc2cccnc2Cl)nc(C)c1C	none (no result: NS1 inh)
O=C(CSc1nc2ccsc2c(=O)n1NC(=O)c1ccccc1)NCc1ccco1	none

Screening data (PubChem)
